“And” between values parts separate entries of the source, which are not always exact repeats. Equal values may be shown once. The source made the active and inactive calls. The calls were made as follows: active = hit-call score of the fitted dose curve at least 0.9, where 1 is the maximum; inconclusive = response in the unintended direction; inactive = score below 0.9.
test system: rat CYP2B1, gene 24300; test: NVS_ADME_rCYP2B1: NovaScreen (NVS) CYP450-related Enzyme Activity (ADME) Assay for rat CYP2B1 (AID 2283117)
Experimental: NVS_ADME_rCYP2B1 is a biochemical, single-readout assay that uses extracted gene-proteins in a cell-free assay. Measurements were taken 0.75 hour after chemical dosing in a 96-well plate.NVS_ADME_rCYP2B1 is one of one assay component(s) measured or calculated from the NVS_ADME_rCYP2B1 assay. It is designed to make measurements of enzyme activity, a form of enzyme reporter, as detected with fluorescence intensity signals by Fluorescence technology.Data from the assay component NVS_ADME_rCYP2B1 was analyzed into 1 assay endpoint. This assay endpoint, NVS_ADME_rCYP2B1, was analyzed in the positive analysis fitting direction relative to Acetonitrile as the negative control and baseline of activity. Using a type of enzyme reporter, loss-of-signal activity can be used to understand changes in the enzymatic activity as they relate to the gene Cyp2b1. Furthermore, this assay endpoint can be referred to as a primary readout, because this assay has produced multiple assay endpoints where this one serves a enzymatic activity function. To generalize the intended target to other relatable targets, this assay endpoint is annotated to the cyp intended target family, where the subfamily is xenobiotic metabolism.
Binding assays used specific radioligands (tritiated, iodinated) with non-radioactive competitive displacement ligands in agonist or antagonist protocols (as indicated) and various reference compounds and inhibitors to titrate specific binding to receptors and transporters. Most enzyme assays (CYPs, kinases, phosphatases, proteases, HDACs) used recombinant protein and specific substrates (fluorescence mostly, some colorimetric and radioactive) and inhibitors, followed by a biochemical separation of substrate and product. All assays for the biochemical HTS were initially run in duplicate at a single concentration (10 uM for CYP450 assays and 25 uM for all others). Assay-chemical combinations meeting a pre-defined threshold (e.g., 30% inhibition and other criteria defined below) were then run in singleton concentration-response format with maximum concentration of 20 uM for CYPs and 50 uM for all others. Each assay was run with positive and negative controls, and concurrent controls on every plate. The follow-up (secondary) screen tested active chemical-pairs in concentration series, as well as a few additional assays not tested in the primary screen, some selected negative inactives, and several cases re-run in the concentration series for confirmatory purposes.

Structure (SMILES)	AC50	outcome
CCCOCC(=Nc1ccc(Cl)cc1C(F)(F)F)n1ccnc1	279 nM (active)	–
C[Si](Cn1cncn1)(c1ccc(F)cc1)c1ccc(F)cc1	37.1 nM (active)	–
CCCCOC(=O)c1ccccc1C(=O)O	–	inactive
CCc1cccc(CC)c1N(COC)C(=O)CCl	3440 nM (active)	–
CC(C1CC1)C(O)(Cn1cncn1)c1ccc(Cl)cc1 (stereo not drawn)	401 nM (active) and 1.61 µM (active)	–
CCOC(=O)CC(SP(=O)(OC)OC)C(=O)OCC (stereo not drawn)	–	inactive
Nc1c(Cl)cc([N+](=O)[O-])cc1Cl	–	inactive
CCOP(=S)(OCC)Oc1ccc2c(C)c(Cl)c(=O)oc2c1	914 nM (active)	–
CCc1cccc(C)c1N(C(=O)CCl)C(C)COC (stereo not drawn)	6430 nM (active)	–
FC(F)C(F)(F)OCC(Cn1cncn1)c1ccc(Cl)cc1Cl (stereo not drawn)	452 nM (active)	–
CCOP(=S)(OCC)Oc1ccc([N+](=O)[O-])cc1	559 nM (active)	–
CC(C)N(C(=O)SCC(Cl)=C(Cl)Cl)C(C)C	–	inactive
C=C(C)[C@H]1Cc2c(ccc3c2O[C@@H]2COc4cc(OC)c(OC)cc4[C@@H]2C3=O)O1	–	inactive

Source: PubChem BioAssay (EPA / NIEHS)
